Screen size: about 650,000 compounds; about 6,800 (1%) were called active. Rule as the data show it: active = activation above about 4.9%; inactive = the rest. The sample as a whole holds a higher share of actives than the screen did.
Target: G-protein coupled receptor 151 (Homo sapiens) (UniProt Q8TDV0)
Assay: activators of human GPR151, primary screen, cell-based, PathHunter beta-arrestin, luminescence (AID 1508602);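 also: 0% = median of compound wells and 100% = cells with positive control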
Conditions: PathHunter beta-arrestin GPR151 cells, at 11.2 µM, stronger effect = higher value

Sequence of G-protein coupled receptor 151 (Homo sapiens) (Q8TDV0 whole entry, looked up): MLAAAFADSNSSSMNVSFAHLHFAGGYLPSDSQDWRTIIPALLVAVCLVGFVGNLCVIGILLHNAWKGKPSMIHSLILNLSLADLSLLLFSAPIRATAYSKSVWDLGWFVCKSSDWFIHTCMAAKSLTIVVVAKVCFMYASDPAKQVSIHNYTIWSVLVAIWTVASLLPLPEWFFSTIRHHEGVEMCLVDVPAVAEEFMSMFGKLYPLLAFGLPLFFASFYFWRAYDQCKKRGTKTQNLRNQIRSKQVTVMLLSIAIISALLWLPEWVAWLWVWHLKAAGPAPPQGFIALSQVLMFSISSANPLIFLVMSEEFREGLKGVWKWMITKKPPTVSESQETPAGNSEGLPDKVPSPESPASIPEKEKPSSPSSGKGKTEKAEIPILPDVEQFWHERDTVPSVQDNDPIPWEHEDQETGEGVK

Row | SMILES | activation
1 | COC1(C(F)(F)F)NC(=O)N(c2ccccc2)C1=O (stereo not drawn) | -1.06% (inactive)
2 | O=C(NCc1ccc2c(c1)OCO2)c1ccc(I)cc1 | -1.11% (inactive)
3 | CC(Nc1ccc(-c2cccc(C=O)c2)cn1)c1ccc(F)cc1 (stereo not drawn) | 3.31% (inactive)
4 | CC1=C(C(=O)N2CCOCC2)C(c2ccc(Cl)cc2)C2=C(CC(C)(C)CC2=O)N1 (stereo not drawn) | 0.141% (inactive)
5 | O=C1OC(c2ccc(Br)cc2)=N/C1=C\c1cc(Br)cs1 | -0.409% (inactive)
6 | O=C(Nc1ccc2oc(-c3ccccc3F)nc2c1)c1cc(I)ccc1Cl | -1.58% (inactive)
7 | O=C(O)/C=C/c1ccccc1Cl | 5.27% (active)
8 | Cc1ccc2c(c1)N(CC(=O)N(Cc1ccccc1)Cc1ccc3c(c1)OCO3)C(=O)CO2 | 1.35% (inactive)
9 | CC(C)(C)C(=O)CSc1nc2c(sc(=S)n2CCc2ccccc2)c(=O)n1Cc1ccco1 | -0.941% (inactive)
10 | O=C(COc1ccc(Br)cc1Cl)NCCO | 0.504% (inactive)
11 | CC(O)CNc1ncnc2c1c(-c1ccccc1)cn2-c1ccc(Cl)cc1 (stereo not drawn) | -0.64% (inactive)
12 | CC1=C(C(=O)OCc2ccc3c(c2)OCO3)C(c2ccc(Cl)c(Cl)c2)NC(=O)N1 (stereo not drawn) | -0.562% (inactive)
13 | CCSCCOC(=O)C1=C(C)NC2=C(C(=O)CC(c3cccs3)C2)C1c1cc(OC)c(O)c([N+](=O)[O-])c1 (stereo not drawn) | 0.362% (inactive)
14 | O=C1NC2(CCCC2)C(=O)N1Cc1nnc(-c2ccccc2Br)o1 | 0.439% (inactive)
15 | CC(C)n1c(=O)[nH]c2c(C(N)=O)nc(-c3ccc(-c4ccccc4)cc3)nc21 | 5.61% (active)
16 | O=C(CN1C(=O)c2ccc([N+](=O)[O-])cc2C1=O)NC(c1ccccc1)c1ccccc1 | 0.498% (inactive)
17 | COc1ccc(N2C(=O)CSC2c2cccc(Cl)c2Cl)cc1Cl (stereo not drawn) | 0.734% (inactive)
18 | Cc1nc(CNCc2ccc(OCC(O)CN(C)Cc3ccccc3)cc2)n[nH]1 (stereo not drawn) | 0.224% (inactive)
19 | O=C(COc1ccc(Cl)cc1Cl)NCc1nc(-c2ccccc2)no1 | -1.12% (inactive)
20 | C=CCn1c(=O)c2ccc(C(=O)NCc3ccc4c(c3)OCO4)cc2n(CC(N)=O)c1=O | 10.5% (active)
21 | CC1=C(C(=O)Nc2nc3ccc(Br)cc3s2)C(c2ccccc2C)C2=C(CC(C)(C)CC2=O)N1 (stereo not drawn) | 1.38% (inactive)
22 | CC1(C)CC(=O)c2cc(C(=O)Nc3cccc(F)c3)c(=O)n(-c3ccccc3)c2C1 | 0.451% (inactive)
23 | Cc1cc2c(cc1S(=O)(=O)CCC(=O)Nc1ccccc1Cl)OCC(=O)N2 | 12% (active)
24 | O=C(CC1C(=O)NCCN1C(=O)c1ccc([N+](=O)[O-])cc1)Nc1cccc(Cl)c1 (stereo not drawn) | 7.94% (active)

Row | SMILES | activation
25 | CCCCc1ccc(N=Cc2nc(-c3cccc4ccccc34)oc2O)cc1 | 7.67% (active)
26 | COc1ccc(NS(=O)(=O)c2ccc(Cl)cc2)cc1 | 2.48% (inactive)
27 | O=C(CCC1=NS(=O)(=O)c2ccccc2N1)N1CCN(c2ccccc2)CC1 | 0.684% (inactive)
28 | CCN1C(=O)C(=Cc2ccc(N3CCCC3)cc2C)C(=O)N(CC)C1=S | 2.62% (inactive)
29 | CCOC(=O)c1cc2c(C)n(Cc3ccccc3)c(C)c2cc(C(=O)OCC)c1=O | -0.0778% (inactive)
30 | COc1ccc(Nc2ncc(-c3ccc(CO)cc3)n3ccnc23)cc1 | -0.0468% (inactive)
31 | CC(C)CC(NS(=O)(=O)c1ccc2c(c1)oc(=O)n2C)C(=O)N1CCC(C)CC1 (stereo not drawn) | -0.109% (inactive)
32 | CCc1ccc(CN(C)C(=O)CC2(c3ccccc3Cl)CC(=O)N(C)C2=O)cc1 (stereo not drawn) | 0.519% (inactive)
33 | CCOC(=O)C1=C(C)OC(N)=C(C#N)C1c1ccc2c(c1)OCO2 (stereo not drawn) | 0.198% (inactive)
34 | COc1cc(C(=O)NCCC(=O)NCC2COc3ccccc3O2)cc(OC)c1OC (stereo not drawn) | -0.141% (inactive)
35 | NC1=NC(=O)/C(=C/c2ccccc2C(F)(F)F)S1 | -0.392% (inactive)
36 | CCc1ccc(S(=O)(=O)N2CCCC(C(=O)c3ccc(OC)c(OC)c3)C2)s1 (stereo not drawn) | 0.139% (inactive)
37 | NCCCC[C@@H]1NC(=O)[C@H]2CN(C(=O)OCc3ccccc3)CCN2C1=O | -0.551% (inactive)
38 | CCOc1ccc(CN2CCN(Cc3ccc4cc(F)ccc4n3)CC2CCO)cc1 (stereo not drawn) | -0.448% (inactive)
39 | CC(=O)Nc1cccc(-c2csc(C)n2)c1 | -0.0322% (inactive)
40 | Brc1cnc(NC2CCCCC2)nc1 | 7.99% (active)
41 | O=C(Cn1nnc2ccccc21)N/N=C/c1c(O)ccc2ccccc12 | 5.7% (active)
42 | CC(C)n1c(Nc2ccc3ncccc3c2)nc2c(NC3CC3)ncnc21 | 7.49% (active)
43 | CCC(=O)Nc1cccc(Nc2nc(Cl)nc(Nc3cccc(NC(=O)CC)c3)n2)c1 | 0.686% (inactive)
44 | Cc1ccc(-c2nc3ccc(C(=O)NCCC4=CCCCC4)cc3nc2-c2ccc(C)cc2)cc1 | 4.13% (inactive)
45 | CCc1cc2c(=O)c(-c3ccc4c(c3)OCCCO4)coc2cc1OC(=O)N1CCOCC1 | 8.05% (active)
46 | Cc1ccc(C(=O)NCC(=O)OCC(=O)Nc2cccc(Cl)c2)s1 | 0.82% (inactive)
47 | CNC(=O)C(=O)NCCc1ccccc1 | 2.61% (inactive)
48 | CCCOC1(C(F)(F)F)NC(=O)N(c2ccc(C(C)C)cc2)C1=O (stereo not drawn) | 10.8% (active)

Row | SMILES | activation
49 | CC1CCCN(CC(O)COc2ccc3c(c2)OCO3)C1 (stereo not drawn) | -0.477% (inactive)
50 | CCOC(=O)c1c(NC(=O)c2nn3c(C(F)(F)F)cc(-c4ccc(OC)cc4)nc3c2Cl)sc2c1CCCC2 | 0.0805% (inactive)
51 | CC1CCN(c2nc3ccc(C(=O)NCCCOC(C)C)cc3s2)CC1 | -0.0522% (inactive)
52 | COc1ccccc1C(=O)N1CCN2C(=O)CN(C)C(=O)[C@H]2C1 | 1.54% (inactive)
53 | CC(=O)c1ccc(-c2cnc3[nH]c(=O)n(C4CCCCC4)c3n2)s1 | -0.0776% (inactive)
54 | O=S(=O)(NC1CCCCC1)c1ccc(S(=O)(=O)n2cnc3ccccc32)cc1 | 3.37% (inactive)
55 | C=CCn1c2ccccc2c2nnc(SCc3[nH]c(=O)[nH]c3C(=O)CCCCC(=O)OCC)nc21 | 9.28% (active)
56 | O=C1c2cccc([N+](=O)[O-])c2C(=O)N1c1ccc2ccccc2c1 | 0.404% (inactive)
57 | CC1CCCC(C)N1C(=O)COC(=O)c1ccc(Cl)cc1N (stereo not drawn) | -1.01% (inactive)
58 | O=C(Nc1ccc(N2CCOCC2)cc1)c1ccc2nc(Nc3ccncc3)sc2c1 | 0.271% (inactive)
59 | O=C(O)c1cccc(-n2[nH]c(=O)ccc2=O)c1 | -1.37% (inactive)
60 | COC(=O)C1(C)NC(c2ccc(C)cc2)C2C(=O)N(c3ccc(C)cc3)C(=O)C21 (stereo not drawn) | -0.33% (inactive)
61 | CS(=O)(=O)N(CC(=O)Nc1ccc(F)cc1F)c1ccc(F)cc1 | 7.88% (active)
62 | Cc1ccc2nc(/C(C#N)=C/c3ccccc3F)[nH]c2c1 | -0.301% (inactive)
63 | COc1ccc(NC(=O)c2ccc(F)c3ccccc23)cc1 | 0.361% (inactive)
64 | Cc1cccc(NC(=O)CSc2nc3[nH]ncc3c(=O)[nH]2)c1 | 5.01% (active)
65 | Cc1cc2[nH]c(=O)c(=O)[nH]c2cc1S(=O)(=O)Nc1ccc(Br)cc1F | 1.29% (inactive)
66 | COc1ccc(N2C(=O)C(Cl)=C(Nc3ccc(C)cc3)C2=O)cc1 | 5.51% (active)
67 | COc1ccc(C2Nc3ccccc3C(=O)N2c2ccc(C)cc2)cc1COc1ccc(Cl)cc1 (stereo not drawn) | 2.56% (inactive)
68 | CCSc1c(O)cnn(-c2ccccc2)c1=O | 0.94% (inactive)
69 | c1ccc(-c2ccc(OCCCNCCN3CCOCC3)cc2)cc1 | 7.78% (active)
70 | Cc1nn(-c2ccccc2)c2c1C(c1ccc(-c3ccccc3)cc1)C(C#N)=C(N)O2 (stereo not drawn) | -3.52% (inactive)
71 | Cc1sc2nc(Cc3ccccc3)[nH]c(=O)c2c1C | 0.303% (inactive)
72 | CCOc1ccc(NC(=O)CSC2=C(C#N)C(c3ccc(Cl)cc3Cl)CC(=O)N2)cc1 (stereo not drawn) | -1.43% (inactive)

Row | SMILES | activation
73 | O=C(Cc1coc2ccc3ccccc3c12)NC1CCN(Cc2ccccc2)CC1 | 1.58% (inactive)
74 | CCOc1ccccc1/C=C1/NC(=S)NC1=O | 0.436% (inactive)
75 | O=C(NCCOc1ccccc1)c1cnc(N2CCCC2CO)s1 (stereo not drawn) | -3.77% (inactive)
76 | CCOC(=O)c1c(NC(=O)Cc2ccc([N+](=O)[O-])cc2)sc(C)c1C | -0.865% (inactive)
77 | CCOC(=O)c1cccc(Nc2c(-c3ccccc3)c(=O)c2=O)c1 | -1.39% (inactive)
78 | Cc1ccc(-n2cc(-c3ccccc3)c3c(N4CC(C)OC(C)C4)ncnc32)cc1 (stereo not drawn) | 7.76% (active)
79 | Cc1ccc(S(=O)(=O)Cn2nnnc2CN2CCN(c3ccccc3F)CC2)cc1 | 8.05% (active)
80 | O=C(Nc1ccccc1)/C(=C\c1ccco1)NC(=O)c1cccc(Cl)c1 | 0.512% (inactive)
81 | COc1cc2c(cc1/C=C(\C#N)c1nc3ccccc3[nH]1)OCO2 | 0.566% (inactive)
82 | COc1cc(CN2CCN(C3CCCC3)C(CCO)C2)cc(OC)c1OC (stereo not drawn) | -0.445% (inactive)
83 | Cc1ccc(S(=O)(=O)N/N=C/c2ccc(N(C)C)c(Br)c2)cc1 | -1.16% (inactive)
84 | Cc1ccnc(-n2c(=O)c3cc4c(=O)n(-c5cc(C)ccn5)c(=O)c4cc3c2=O)c1 | -0.463% (inactive)
85 | Cc1ccc(-c2nnc(N3CCOCC3)c3ccccc23)cc1S(=O)(=O)N1CCN(C)CC1 | 5.54% (active)
86 | CCOc1ccc(NC(=O)N2CCC(N(C)CCC(C)C)CC2)cc1 | -0.0877% (inactive)
87 | COc1ccc(NC(=O)/C(C#N)=C/c2ccccc2[N+](=O)[O-])cc1 | 0.536% (inactive)
88 | Cc1ccc(C(=O)N/N=C\c2ccccc2O)cn1 | -0.843% (inactive)
89 | COc1ccccc1C1N=C(c2ccc(C)cc2)CC(c2cc(Cl)ccc2O)N1 (stereo not drawn) | 1.39% (inactive)
90 | CCN1C(=O)S/C(=C/c2cccc(C(F)(F)F)c2)C1=O | 1.18% (inactive)
91 | CN(C)c1cc(Oc2ccc(=O)[nH]n2)nc(N(C)C)n1 | 0.738% (inactive)
92 | COC(=O)c1ccc(Nc2nc3c(s2)CCc2ccccc2-3)cc1 | 1.88% (inactive)
93 | COc1ccc(C(C)(C)C)cc1NC(=O)c1ccc2c(c1)NC(=O)C(C)S2 (stereo not drawn) | -1.1% (inactive)

Source: PubChem BioAssay AID1508602 (The Scripps Research Institute Molecular Screening Center, 2020)
